AC50 and outcome data for 14 compounds are collected here from PubChem BioAssay (EPA / NIEHS).

Results filed as inconclusive are left out. Active and inactive are the calls of the source. The calls were made as follows: active = hit-call score of the fitted dose curve at least 0.9, where 1 is the maximum; inconclusive = response in the unintended direction; inactive = score below 0.9.

Sequence of Glycogen synthase kinase-3 beta (Homo sapiens) (P49841 whole entry, looked up): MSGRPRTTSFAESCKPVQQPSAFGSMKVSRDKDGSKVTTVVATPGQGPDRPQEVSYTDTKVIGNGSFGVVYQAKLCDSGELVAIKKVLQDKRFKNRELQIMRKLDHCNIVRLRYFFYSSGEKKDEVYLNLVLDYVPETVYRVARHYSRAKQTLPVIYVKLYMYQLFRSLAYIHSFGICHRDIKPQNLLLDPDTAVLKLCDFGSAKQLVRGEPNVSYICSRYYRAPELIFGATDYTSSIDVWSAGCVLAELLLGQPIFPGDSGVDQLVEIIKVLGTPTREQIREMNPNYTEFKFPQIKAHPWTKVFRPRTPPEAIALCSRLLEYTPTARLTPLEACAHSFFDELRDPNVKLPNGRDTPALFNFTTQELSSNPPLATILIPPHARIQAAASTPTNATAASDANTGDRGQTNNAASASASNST
Sequence of human Fibroblast Growth Factor Receptor 1 (FGFR1), FGFR1 (gene 2260) (P11362 whole entry, looked up): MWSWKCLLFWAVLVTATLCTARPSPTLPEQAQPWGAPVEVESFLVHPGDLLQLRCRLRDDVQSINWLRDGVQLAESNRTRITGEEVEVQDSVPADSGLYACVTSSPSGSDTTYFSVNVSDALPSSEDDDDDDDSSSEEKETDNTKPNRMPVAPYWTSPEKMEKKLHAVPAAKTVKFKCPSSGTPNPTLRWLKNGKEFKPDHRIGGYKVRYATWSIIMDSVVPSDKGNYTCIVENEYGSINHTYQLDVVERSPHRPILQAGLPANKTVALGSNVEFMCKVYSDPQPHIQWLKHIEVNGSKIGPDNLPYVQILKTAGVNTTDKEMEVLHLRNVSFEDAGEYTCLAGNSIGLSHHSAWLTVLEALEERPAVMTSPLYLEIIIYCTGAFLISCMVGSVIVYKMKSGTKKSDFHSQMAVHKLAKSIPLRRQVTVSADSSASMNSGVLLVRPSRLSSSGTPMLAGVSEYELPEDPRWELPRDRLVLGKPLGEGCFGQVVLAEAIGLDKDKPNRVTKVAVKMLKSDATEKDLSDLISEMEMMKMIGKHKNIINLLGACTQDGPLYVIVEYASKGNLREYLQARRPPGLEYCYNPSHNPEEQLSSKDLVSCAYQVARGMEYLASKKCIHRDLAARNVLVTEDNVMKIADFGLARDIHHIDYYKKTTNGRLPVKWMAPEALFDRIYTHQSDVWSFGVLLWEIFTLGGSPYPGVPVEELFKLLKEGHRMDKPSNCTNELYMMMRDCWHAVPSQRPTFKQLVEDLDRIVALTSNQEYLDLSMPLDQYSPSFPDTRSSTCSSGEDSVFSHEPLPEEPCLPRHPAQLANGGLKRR
Sequence of human Mitogen-Activated Protein Kinase 1 (MAPK 1), MAPK1 (gene 5594) (P28482 whole entry, looked up): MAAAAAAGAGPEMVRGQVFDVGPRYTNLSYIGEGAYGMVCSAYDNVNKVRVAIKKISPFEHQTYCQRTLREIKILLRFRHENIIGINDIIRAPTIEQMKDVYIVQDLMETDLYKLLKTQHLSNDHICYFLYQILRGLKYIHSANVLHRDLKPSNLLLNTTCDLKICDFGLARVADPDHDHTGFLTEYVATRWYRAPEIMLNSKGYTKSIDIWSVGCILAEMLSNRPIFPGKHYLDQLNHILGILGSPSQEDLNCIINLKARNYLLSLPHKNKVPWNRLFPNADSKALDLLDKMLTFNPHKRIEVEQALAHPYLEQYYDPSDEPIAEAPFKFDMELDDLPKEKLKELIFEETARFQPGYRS
Sequence of Protein deacetylase HDAC6 (Homo sapiens) (Q9UBN7 whole entry, looked up): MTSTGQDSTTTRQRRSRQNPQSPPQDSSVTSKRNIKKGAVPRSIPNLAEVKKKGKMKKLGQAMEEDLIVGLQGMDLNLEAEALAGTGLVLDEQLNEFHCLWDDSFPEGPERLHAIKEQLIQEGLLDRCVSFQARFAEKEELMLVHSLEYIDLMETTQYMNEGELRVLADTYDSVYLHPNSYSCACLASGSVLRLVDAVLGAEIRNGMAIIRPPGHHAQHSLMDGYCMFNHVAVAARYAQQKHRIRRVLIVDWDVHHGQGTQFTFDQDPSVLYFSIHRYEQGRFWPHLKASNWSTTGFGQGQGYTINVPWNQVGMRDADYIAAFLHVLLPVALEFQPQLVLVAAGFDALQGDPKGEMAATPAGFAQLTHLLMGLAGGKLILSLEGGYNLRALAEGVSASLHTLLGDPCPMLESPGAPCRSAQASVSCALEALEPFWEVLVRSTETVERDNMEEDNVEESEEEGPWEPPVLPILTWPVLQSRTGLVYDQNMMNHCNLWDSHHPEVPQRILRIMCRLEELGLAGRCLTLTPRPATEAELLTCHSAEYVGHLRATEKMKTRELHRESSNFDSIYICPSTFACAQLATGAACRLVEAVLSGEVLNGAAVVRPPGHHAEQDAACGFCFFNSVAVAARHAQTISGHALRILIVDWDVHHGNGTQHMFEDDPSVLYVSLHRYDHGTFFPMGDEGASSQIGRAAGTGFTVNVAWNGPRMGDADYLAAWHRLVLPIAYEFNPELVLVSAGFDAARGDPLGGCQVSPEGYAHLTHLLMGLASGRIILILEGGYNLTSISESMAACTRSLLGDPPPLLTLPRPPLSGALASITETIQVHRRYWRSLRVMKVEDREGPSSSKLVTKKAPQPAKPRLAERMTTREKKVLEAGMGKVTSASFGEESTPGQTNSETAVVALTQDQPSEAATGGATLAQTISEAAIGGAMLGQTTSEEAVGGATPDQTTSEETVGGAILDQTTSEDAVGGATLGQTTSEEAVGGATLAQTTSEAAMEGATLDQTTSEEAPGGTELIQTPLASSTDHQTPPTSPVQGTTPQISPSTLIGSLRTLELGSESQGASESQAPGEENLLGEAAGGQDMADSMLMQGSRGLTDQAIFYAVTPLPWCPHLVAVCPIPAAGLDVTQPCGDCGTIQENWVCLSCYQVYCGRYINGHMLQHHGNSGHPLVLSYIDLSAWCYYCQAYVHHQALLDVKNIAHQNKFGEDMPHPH

The first assay has as its target human Fibroblast Growth Factor Receptor 1 (FGFR1), FGFR1 (gene 2260) (UniProt P11362). Briefly: NVS_ENZ_hFGFR1: NovaScreen (NVS) Enzymatic Assay for human Fibroblast Growth Factor Receptor 1 (FGFR1) (AID 2283159).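 As to AC50: hits lower the signal so potencies describe inhibitors of the kinase.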 An outline of the steps: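 Cell-free recombinant kinase with fluorescent substrate, product separated by electrophoretic mobility shift; read 1 hour after dosing, loss of signal relative to DMSO. Initial screen in duplicate at 25 uM, actives followed in concentration series.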
As to `CC(C)O.CC(C)O.OCCN(CCO)CCO.OCCN(CCO)CCO.[Ti]`, the concentration at half-maximal activity (AC50) (usually the concentration giving half of the maximal activity seen) is 1.9 µM (active).
As to `N#Cc1cccnc1`, the outcome was inactive.
Consider `CCCCCCCCCCCCOS(=O)(=O)O`, for which the half-maximal activity concentration (AC50) was 13.9 µM (active).
As to `CCCCCCCCCCCCc1cccc(S(=O)(=O)O)c1`, the AC50 was 11.4 µM (active).
Take `O=C(O)C1(c2ccc3c(c2)OC[C@H](Cc2ccc(-c4ccccc4)cc2)[C@H]3O)CCCC1`: the result was inactive.
Same read-out and setting: then `O=C(N[C@H]1CN2CCC1CC2)c1ccc2c(c1)OCCO2`, with “inactive”; and `Clc1cccc(Cl)c1Cl`, with “inactive”.
Regarding `COc1nn(C(=O)NS(=O)(=O)c2ccccc2OC(F)(F)F)c(=O)n1C`, the outcome was inactive.

Another assay addresses Protein deacetylase HDAC6 (Homo sapiens) (UniProt Q9UBN7). Briefly: NVS_ENZ_hHDAC6: NovaScreen (NVS) Enzymatic Assay for human Histone Deacetylase 6 (HDAC6) (AID 2283164). Here is the method: NVS_ENZ_hHDAC6 is a biochemical, single-readout assay that uses extracted gene-proteins in a cell-free assay. Measurements were taken 1 hour after chemical dosing in a 384-well plate.NVS_ENZ_hHDAC6 is one of one assay component(s) measured or calculated from the NVS_ENZ_hHDAC6 assay. It is designed to make measurements of enzyme activity, a form of enzyme reporter, as detected with fluorescence intensity signals by Fluorescence and electrophoretic mobility shift technology.Data from the assay component NVS_ENZ_hHDAC6 was analyzed into 1 assay endpoint. This assay endpoint, NVS_ENZ_hHDAC6, was analyzed in the positive analysis fitting direction relative to DMSO as the negative control and baseline of activity. Using a type of enzyme reporter, loss-of-signal activity can be used to understand changes in the enzymatic activity as they relate to the gene HDAC6. Furthermore, this assay endpoint can be referred to as a primary readout, because this assay has produced multiple assay endpoints where this one serves a enzymatic activity function. To generalize the intended target to other relatable targets, this assay endpoint is annotated to the hydrolase intended target family, where the subfamily is histone deacetylase.
Binding assays used specific radioligands (tritiated, iodinated) with non-radioactive competitive displacement ligands in agonist or antagonist protocols (as indicated) and various reference compounds and inhibitors to titrate specific binding to receptors and transporters. Most enzyme assays (CYPs, kinases, phosphatases, proteases, HDACs) used recombinant protein and specific substrates (fluorescence mostly, some colorimetric and radioactive) and inhibitors, followed by a biochemical separation of substrate and product. All assays for the biochemical HTS were initially run in duplicate at a single concentration (10 uM for CYP450 assays and 25 uM for all others). […]
With `N#Cc1cccnc1`, the outcome was inactive.
`CCCCCCCCCCCCOS(=O)(=O)O`: the outcome was inactive.
For `CCCCCCCCCCCCc1cccc(S(=O)(=O)O)c1`, the AC50 was 13.7 µM (active).

A further assay addresses Glycogen synthase kinase-3 beta (Homo sapiens) (UniProt P49841). Nature of the assay: NVS_ENZ_hGSK3b: NovaScreen (NVS) Enzymatic Assay for human Glycogen Synthase Kinase-3 beta (GSK3b) (AID 2283165). An outline of the steps:
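Recombinant enzyme with specific fluorescent substrate, 1 h, product separated by electrophoretic mobility shift. Primary duplicate screen at 25 uM; actives (e.g. 30% inhibition) followed in singleton concentration-response to 50 uM. Signal loss fitted versus DMSO.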
As for `CC(C)O.CC(C)O.OCCN(CCO)CCO.OCCN(CCO)CCO.[Ti]`, the AC50 is 0.00229 µM (active).
In the case of `N#Cc1cccnc1`, the outcome was inactive.
On to `CC(C)(C)c1ccccc1O`, for which the result was inactive.
Consider `Clc1cccc(Cl)c1`, for which the result was inactive.
In the case of `Oc1cc(Cl)c(Cl)cc1Cl`, the outcome was inactive.
`CCCCCCCCCCCCc1cccc(S(=O)(=O)O)c1`: the AC50 was 25.3 µM (active).

The target in a further assay is human IkappaB Kinase alpha (IKKa), CHUK (gene 1147) (UniProt O15111). Briefly: NVS_ENZ_hIKKa: NovaScreen (NVS) Enzymatic Assay for human IkappaB Kinase alpha (IKKa) (AID 2283167). An outline of the steps: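 Compounds first run in duplicate at 25 uM, those meeting threshold (e.g. 30% inhibition) retested to maximum 50 uM. Enzyme activity of recombinant IKKa measured by fluorescence with electrophoretic mobility shift separation, 1 hour post-dosing, DMSO baseline.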
Sequence of human IkappaB Kinase alpha (IKKa), CHUK (gene 1147) (O15111 whole entry, looked up): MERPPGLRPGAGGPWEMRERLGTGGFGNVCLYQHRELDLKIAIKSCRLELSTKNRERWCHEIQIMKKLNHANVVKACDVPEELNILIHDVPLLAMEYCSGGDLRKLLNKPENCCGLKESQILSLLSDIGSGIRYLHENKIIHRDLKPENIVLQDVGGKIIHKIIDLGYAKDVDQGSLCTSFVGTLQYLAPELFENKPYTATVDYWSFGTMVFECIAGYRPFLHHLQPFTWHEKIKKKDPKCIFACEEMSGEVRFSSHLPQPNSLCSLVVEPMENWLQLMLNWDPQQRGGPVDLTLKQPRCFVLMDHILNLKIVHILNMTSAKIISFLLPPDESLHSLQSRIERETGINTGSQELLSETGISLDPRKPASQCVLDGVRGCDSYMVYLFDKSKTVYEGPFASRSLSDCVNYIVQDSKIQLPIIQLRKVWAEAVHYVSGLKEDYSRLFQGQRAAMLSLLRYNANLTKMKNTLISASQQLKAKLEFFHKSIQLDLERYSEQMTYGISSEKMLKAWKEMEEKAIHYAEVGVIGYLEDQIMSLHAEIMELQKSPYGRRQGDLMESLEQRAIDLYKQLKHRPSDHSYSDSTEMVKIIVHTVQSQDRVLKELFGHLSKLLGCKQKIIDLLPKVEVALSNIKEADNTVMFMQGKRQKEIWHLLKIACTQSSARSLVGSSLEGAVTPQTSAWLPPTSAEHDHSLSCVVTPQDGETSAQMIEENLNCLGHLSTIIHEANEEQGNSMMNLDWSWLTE
Consider `N#Cc1cccnc1`, for which the result was inactive.
`CCCCCCCCCCCCc1cccc(S(=O)(=O)O)c1`: the AC50 was 40.9 µM (active).
With `Clc1cccc(Cl)c1Cl`, the call was inactive.

In another assay the target is human c-Jun N-terminal Kinases (JNK2), MAPK9 (gene 5601) (UniProt P45984). Briefly: NVS_ENZ_hJNK2: NovaScreen (NVS) Enzymatic Assay for human c-Jun N-terminal Kinases (JNK2) (AID 2283171). An outline of the steps: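 Chemicals first tested in duplicate at 25 uM, then in singleton concentration series up to 50 uM, against extracted JNK2 enzyme. Activity loss read by fluorescence with mobility-shift separation 1 h post-dose; DMSO baseline.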
Sequence of human c-Jun N-terminal Kinases (JNK2), MAPK9 (gene 5601) (P45984 whole entry, looked up): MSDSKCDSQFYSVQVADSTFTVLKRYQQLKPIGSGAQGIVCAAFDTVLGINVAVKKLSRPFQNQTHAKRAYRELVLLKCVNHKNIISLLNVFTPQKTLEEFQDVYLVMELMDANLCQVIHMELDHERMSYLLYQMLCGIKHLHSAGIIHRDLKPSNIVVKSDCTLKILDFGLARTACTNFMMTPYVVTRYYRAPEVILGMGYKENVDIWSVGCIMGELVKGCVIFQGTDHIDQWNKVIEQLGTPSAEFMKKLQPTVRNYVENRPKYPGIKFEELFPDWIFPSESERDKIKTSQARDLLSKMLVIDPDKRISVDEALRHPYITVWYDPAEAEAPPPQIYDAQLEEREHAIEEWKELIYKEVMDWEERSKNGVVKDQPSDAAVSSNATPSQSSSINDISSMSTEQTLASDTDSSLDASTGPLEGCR
On to `CC(C)O.CC(C)O.OCCN(CCO)CCO.OCCN(CCO)CCO.[Ti]`, for which the compound was classed as inactive.
As for `N#Cc1cccnc1`, the result was inactive.
On to `O=C(N[C@H]1CN2CCC1CC2)c1ccc2c(c1)OCCO2`, for which the result was inactive.

In the next assay the target is human Mitogen-Activated Protein Kinase 1 (MAPK 1), MAPK1 (gene 5594) (UniProt P28482). Nature of the assay: NVS_ENZ_hMAPK1: NovaScreen (NVS) Enzymatic Assay for human Mitogen-Activated Protein Kinase 1 (MAPK 1) (AID 2283175). An outline of the steps:
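Cell-free recombinant human MAPK1 enzymatic assay, fluorescence/electrophoretic mobility shift read at 1 h; loss of signal vs DMSO. Primary screen in duplicate at 25 uM; actives (e.g. ≥30% inhibition) run as concentration-response up to 50 uM.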
For `O=C(O)CC(O)(CC(=O)O)C(=O)O`, the result was inactive.
For the compound `CCCCCCCCCCCCOS(=O)(=O)O`, the AC50 is 37.3 µM (active).
On to `O=C(N[C@H]1CN2CCC1CC2)c1ccc2c(c1)OCCO2`, for which the compound was classed as inactive.

The target of the next assay is Mitogen-activated protein kinase 3 (Homo sapiens) (UniProt P27361). Briefly: NVS_ENZ_hMAPK3: NovaScreen (NVS) Enzymatic Assay for human Mitogen-Activated Protein Kinase 3 (MAPK 3) (AID 2283177). An outline of the steps: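 Chemicals were first tested in duplicate at 25 uM, with hits re-run as concentration series (max 50 uM). Recombinant enzyme activity, measured 1 h post-dose in a cell-free format, was read by fluorescence/mobility shift relative to DMSO.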
Sequence of Mitogen-activated protein kinase 3 (Homo sapiens) (P27361 whole entry, looked up): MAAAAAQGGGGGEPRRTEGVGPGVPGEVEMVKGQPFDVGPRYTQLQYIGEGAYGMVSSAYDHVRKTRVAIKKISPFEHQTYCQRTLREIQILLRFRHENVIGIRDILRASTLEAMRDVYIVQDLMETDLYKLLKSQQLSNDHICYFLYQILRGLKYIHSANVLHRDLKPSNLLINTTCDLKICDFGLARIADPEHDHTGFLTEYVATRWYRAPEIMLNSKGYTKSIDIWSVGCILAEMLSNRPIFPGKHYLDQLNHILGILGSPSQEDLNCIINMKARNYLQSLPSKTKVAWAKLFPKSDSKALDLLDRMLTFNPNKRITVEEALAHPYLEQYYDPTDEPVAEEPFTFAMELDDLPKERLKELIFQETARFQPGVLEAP
On to `CC(C)O.CC(C)O.OCCN(CCO)CCO.OCCN(CCO)CCO.[Ti]`, for which the AC50 is 0.00287 µM (active).
Take `N#Cc1cccnc1`: the call was inactive.
The same measure, in the same setting: then `O=C(N[C@H]1CN2CCC1CC2)c1ccc2c(c1)OCCO2`, with “inactive”; and `COc1nn(C(=O)NS(=O)(=O)c2ccccc2OC(F)(F)F)c(=O)n1C`, with “inactive”.
Consider `O=C1c2ccccc2C(=O)C1C(=O)C(c1ccccc1)c1ccc(Cl)cc1` (stereo unspecified), for which the outcome was inactive.

The target in another assay is human MAP Kinase-Activated Protein Kinase 2 (MAPKAPK2), MAPKAPK2 (gene 9261) (UniProt P49137). Nature of the assay: NVS_ENZ_hMAPKAPK2: NovaScreen (NVS) Enzymatic Assay for human MAP Kinase-Activated Protein Kinase 2 (MAPKAPK2) (AID 2283178). An outline of the steps: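 Chemicals screened in duplicate at 25 uM, then to 50 uM top concentration in concentration-response, against recombinant human MAPKAPK2; substrate conversion read 1 hr post-dosing by fluorescence after electrophoretic mobility-shift separation, loss-of-signal relative to DMSO.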
Sequence of human MAP Kinase-Activated Protein Kinase 2 (MAPKAPK2), MAPKAPK2 (gene 9261) (P49137 whole entry, looked up): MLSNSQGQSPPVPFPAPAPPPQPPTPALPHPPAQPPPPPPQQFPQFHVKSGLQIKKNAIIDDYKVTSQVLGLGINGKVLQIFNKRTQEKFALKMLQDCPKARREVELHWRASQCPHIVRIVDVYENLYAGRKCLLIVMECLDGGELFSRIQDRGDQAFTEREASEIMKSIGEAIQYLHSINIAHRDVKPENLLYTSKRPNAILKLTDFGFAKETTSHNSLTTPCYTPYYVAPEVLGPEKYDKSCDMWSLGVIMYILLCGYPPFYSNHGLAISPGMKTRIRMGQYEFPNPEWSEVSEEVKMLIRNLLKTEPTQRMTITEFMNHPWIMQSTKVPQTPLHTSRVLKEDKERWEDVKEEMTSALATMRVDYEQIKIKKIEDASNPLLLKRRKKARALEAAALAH
Take `CC(C)O.CC(C)O.OCCN(CCO)CCO.OCCN(CCO)CCO.[Ti]`: the AC50 was 0.00624 µM (active).
Consider `N#Cc1cccnc1`, for which the result was inactive.
For the compound `CCCCCCCCCCCCc1cccc(S(=O)(=O)O)c1`, the concentration at half-maximal activity (AC50) is 34.3 µM (active).
Take `O=C(N[C@H]1CN2CCC1CC2)c1ccc2c(c1)OCCO2`: the call was inactive.
On the same count and under the same terms, the entry for `COc1ccccc1N` is “inactive”.
